An excerpt weighted towards active compounds, which were near 14% of everything screened.
Pf growth 48h – P. falciparum growth inhibition at 48 hours (one generation). P. falciparum luciferase growth in erythrocytes, 48 h. Potency, µM (series often up to 28.7 µM), for inactives: top-dose activity change, negative = inhibition, most hits filed as inhibitors. hit rate 5.9% among 310,000. AID 504832; note: potency is the fitted concentration of half-maximal effect
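Luminescence readout; reporter = integrated firefly luciferase in P. falciparum. RBC culture at 2% hematocrit, 0.1% parasitemia final, 37 C/5% CO2; decreased signal taken as growth inhibition.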
HCV inh – blocks hepatitis C virus; Potency, µM (top dose mostly 41.8 µM), for inactives: at the top dose activity change, negative = inhibition, most hits filed as inhibitors; hit rate 3.4% among 340,000; AID 651820; Huh7.5.1 HCVcc-Cre infection, luciferase reporter, 44 h; note: potency is the fitted concentration of half-maximal effect
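A cell-based infection assay in which seeded cells (1,000 per well) receive test compound after 4 h, are inoculated with HCVcc-Cre at approximately 0.5 moi, and are incubated 44 h before luminescence detection.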
Pf growth 96h – P. falciparum growth inhibition at 96 hours; P. falciparum luciferase reporter growth, 96 h; Potency, µM (highest dose often 28.7 µM), for inactives: top-dose activity change, negative = inhibition, most hits filed as inhibitors; hit rate 6.9% among 320,000; note: potency is the fitted concentration of half-maximal effect
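Erythrocytes infected with luciferase-expressing P. falciparum were dispensed at 2% hematocrit and 0.05% parasitemia (final), then incubated with compounds 96 hours at 37 C in 5% CO2. Luminescence after detection reagent addition reported growth.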
HCMV antiviral – inhibitors of human cytomegalovirus; HFF cells, HCMV-luciferase reporter, 72 h; stronger effect = lower value; activity change, negative = inhibition, % at 57.5 µM; hit rate 4.5% among 410,000; AID 1259415; in the data active = activity change below about -60%; inconclusive = no clear call, values can overlap the other calls; inactive = above about -39%
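Screen run at 2 compound doses on HFFs infected with reporter HCMV, MOI 1 PFU/cell. Luciferase activity from cell lysates at 72 h post infection gave inhibition relative to buffer-only and Salinomycin wells.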
Lassa entry inh – inhibitors of Lassa virus binding or cell entry | hit rate 1.2% among 300,000 | Lassa virus pseudotype entry inhibition, cell reporter | Potency, µM (titrated, usually from 37.9 µM), for the others: at the top dose activity change, negative = inhibition, hits mostly inhibitors | AID 540256; calls by dose curve; tested in HEK293 cells; note: potency is the fitted concentration of half-maximal effect; nearly all actives have a fitted effect of over 50% in size
MARV entry inh – inhibitors of Marburg virus binding or cell entry; Marburg virus pseudotyped entry inhibition, cell reporter; Potency, µM (series often up to 37.8 µM), for the others: at the top dose activity change, negative = inhibition, hits mostly inhibitors; hit rate 1.8% among 300,000; AID 540276; calls by dose curve; tested in HEK293 cells; note: potency is the fitted concentration of half-maximal effect
* = called active by the depositor; ? = inconclusive; nt = no result shown; ! = a repeat was not active; [ ] = remark or other dose. Unless noted, calls come from the whole dose curve; as a rule, active = well fitted inhibition curve with a large enough effect; inconclusive = small, poorly fitted or top-dose-only effect, or another doubt; inactive = no such curve, though single readings can be large or run the other way. % is set by controls: 0 for no effect and ±100 for the full control effect.

SMILES	Pf growth 48h	HCV inh	Pf growth 96h	HCMV antiviral	Lassa entry inh	MARV entry inh
Cc1cc(C)c(O)c(CN(C)Cc2cc(Cl)cc(Cl)c2O)c1	nt	?	nt	12	?	3.2µM*
Cc1sc2nc(CN3CCCCC3)nc(Nc3ccc4c(c3)OCCO4)c2c1C	9.3µM*	4%	?	-62*	-14%	0%[46.1 µM]
COc1cccc(C(NC(C)=O)c2ccc3cccnc3c2O)c1 (stereo not drawn)	?	4.5µM*	30%	-99*	?	?
Cc1ccc(NC(=O)CSC2=C(C#N)C(c3ccco3)C3=C(CCCC3=O)N2)cc1 (stereo not drawn)	?	-13%	34%	7	?	?
Cc1cccc(N2CCN(C(=O)c3ccc4c(c3)N(Cc3cccc(Cl)c3)C(=O)c3ccccc3S4=O)CC2C)c1 (stereo not drawn)	nt	nt	nt	-67*	?	nt
CCCn1c(C)c(C(=O)c2ccc3ccccc3c2)c2ccccc21	nt	nt	nt	nt	?	-36%
COc1cc(Nc2nc3c(S(=O)(=O)c4cccc(Cl)c4)nnn3c3ccsc23)cc(OC)c1	nt	nt	nt	22	13%[46.1 µM]	nt
Cc1cc(Cl)ccc1NC(=O)c1cc(S(=O)(=O)N2CCOCC2)cn1C	nt	nt	nt	?	0%[46.1 µM]	nt
O=C(CCl)N1CCN(S(=O)(=O)Cc2ccccc2)CC1	?	?	13µM*	-76*	nt	nt
Cc1ccc(NC(=O)Cn2c(=O)n(Cc3ccccc3)c(=O)c3c(C)c(C)sc32)c(C)c1	nt	nt	nt	-32	3%[46.1 µM]	-16%[46.1 µM]
CSc1ccc(CNC(=O)C2Cc3cc(S(=O)(=O)N4CCCCC4)ccc3N2C(C)=O)cc1 (stereo not drawn)	-22%	?	15µM*	-32	nt	nt
Cc1ccccc1Nc1c(-c2cccnc2)nc2cccc(C)n12	?	?	-1%	-62*!	-2%[46.1 µM]	-33%[46.1 µM]
CCOc1ccccc1CNC(c1ccccc1)c1ccccc1	73%	-16%	?	29	nt	nt
Cc1ccc2nc(NC(=O)c3cccc(-c4cc5ccccc5oc4=O)c3)sc2c1	139%	8.9µM*	219%	-89*	?	?
COc1ccccc1N(C)c1cc2c(c3c1ccn3C)C1CCC2O1 (stereo not drawn)	nt	nt	nt	-2	?	nt
CCOC(=O)Cc1nn(CC)c(=O)c2ccccc12	44%	17%	10%	-23	nt	nt
O=C(NCCN1CCCCC1)/C(=C/c1ccco1)NC(=O)c1ccccc1	2%	-8%	6.6µM*	-7	6%	5%
O=C(C=Cc1ccc2c(c1)OCO2)c1ccc(F)cc1	nt	nt	nt	nt	nt	-9%[14.2 µM]
Cc1cc(C(=O)N/N=C/c2ccc(Cl)c([N+](=O)[O-])c2)c(C)n1-c1ccc(F)cc1	13µM*	?	13µM*	-93*	13µM*	?
COc1ccc(C2c3ccc4ccccc4c3Oc3ncn(CCO)c(=N)c32)cc1OC (stereo not drawn)	10µM*	10µM*	?	nt	nt	7%
COC(=O)C1CCN(c2nc3ccccc3nc2[C@@H](C#N)C(=O)NCCc2ccccc2)CC1	nt	nt	nt	nt	nt	0%
Cc1cccc(-c2nc3c4ccccc4nc(N4CCN(c5cccc(Cl)c5)CC4)n3n2)c1	nt	nt	nt	-62*	nt	?
O=C(N/N=C/C(Br)=C\c1ccccc1)c1n[nH]c2c1CCC2	nt	?	-11%	-79*	?	?
CCOc1ccc(C(c2c(O)cc(C)n(CCOC)c2=O)N2CCN(c3ccc(F)cc3)CC2)cc1 (stereo not drawn)	nt	nt	nt	8	-11%[46.1 µM]	nt
O=C(NCc1ccco1)c1ccc(N2CCCCC2)c([N+](=O)[O-])c1	8.3µM*	?	6.6µM*	-14	21µM*	16%
O=C1CCC(C(=O)NCCN2C(=O)S/C(=C\c3cccnc3)C2=O)=NN1	13%	23%	4%	?	7%	?
CCC[C@@H](CN1CCC[C@H]1CN1C(N)=NC[C@H]1CC(C)C)N1C[C@@H]([C@H](C)CC)N(CCCC2CCCC2)C1=N	nt	2.8µM*	nt	-29	nt	nt
CCOc1ccc2nc(NC(=O)c3cnccn3)sc2c1	183%	3%	12%	10	1%	?
COC(=O)C[C@H](NC(=O)Cn1cnc(C(=O)Nc2ccc(C)c(C)c2)n1)C(=O)OC	nt	13%	nt	-65*	nt	2%

Screening data as filed in PubChem.
